The values below come from ChEMBL document CHEMBL1157539, “Thousands of chemical starting points for antimalarial lead identification” (Nature, 2010).

Holding throughout (assay type): functional
Test [1] relates to Plasmodium falciparum. As to the kind of experiment: GSK_TCMDC: Inhibition of Plasmodium falciparum 3D7 in whole red blood cells, using parasite LDH activity as an index of growth. Test compounds present at 2uM.
For test [2], the system named is Plasmodium falciparum. As to the kind of experiment: GSK_TCMDC: Inhibition of Plasmodium falciparum Dd2 in whole red blood cells, using parasite LDH activity as an index of growth. Test compounds present at 2uM.
The subject of a further test is HepG2. In words: GSK_TCMDC: Percent inhibition of human HepG2 cell line. Test compounds present at 10uM.

As usually defined, the Inhibition is the relative decrease from the control value, in per cent. Lower therefore signals a response near the control. In the case of `COc1cccc2cc(C(=O)N[C@@H](CC(C)C)C(=O)N[C@H](/C=N/N3C(=O)CN(Cc4ccccc4)C3=O)CCc3ccccc3)oc12`, the results for the Inhibition in the test with Plasmodium falciparum [1], with Plasmodium falciparum [2] and with HepG2 were 85%, 52% and 14%, respectively.

Consider `O=C(Nc1ccc(OC2CCN(Cc3ccsc3)C2)c(Cl)c1)c1ccc2ncccc2c1.O=C(O)C(F)(F)F` (stereo unspecified), for which the Inhibition turned out to be 88% in the test on Plasmodium falciparum [1], 10% in the test on Plasmodium falciparum [2] and 84% in the test on HepG2.

`Cl.N#Cc1ccc2c(c1)CCN(CCC1CCC(NC(=O)/C=C/c3ccc(Cl)c(Cl)c3)CC1)CC2` (stereo unspecified): the Inhibition in the test with Plasmodium falciparum [1] amounted to 100%; in the test with Plasmodium falciparum [2], 51%; in the test with HepG2, 31%.

Regarding `O=[N+]([O-])c1ccccc1/C=N/Nc1ccnc2ccc(C(F)(F)F)cc12`, the Inhibition was found to be 100% in the test on Plasmodium falciparum [1], 36% in the test with Plasmodium falciparum [2] and 6% in the test with HepG2.

Take `CC(C)CCN(Cc1cncn1Cc1ccccc1F)C(=O)c1cncc(-c2ccccc2)c1`: the values for the Inhibition in the test with Plasmodium falciparum [1], in the test with Plasmodium falciparum [2] and in the test with HepG2 were 96%, 3% and 1%, respectively.

As for `CCN(CCO)Cc1ccc(-c2ccc(NS(=O)(=O)c3cccc4cccnc34)cc2)cc1.O=C(O)C(F)(F)F`, the Inhibition is given as 92% in the test with Plasmodium falciparum [1], 16% with Plasmodium falciparum [2] and 25% in the test on HepG2.

Regarding `O=C(C1CC1c1ccccc1)N(Cc1ccc(-c2ccc(CNCCc3ccccc3)cc2)cc1)C1CCNCC1.O=C(O)C(F)(F)F` (stereo unspecified), the Inhibition with Plasmodium falciparum [1] was 96%; in the test with Plasmodium falciparum [2] it was 39%; in the test on HepG2 it was 36%.

On to `Cc1cc(NS(=O)(=O)c2cccc(C(C)N3CCC(N4CCCC4)CC3)c2)ccc1C(C)C` (stereo unspecified), for which the values for the Inhibition in the test with Plasmodium falciparum [1], with Plasmodium falciparum [2] and in the test on HepG2 were 100%, 53% and 30%, respectively.

Consider `CC(CN1CCN(C)CC1)C(=O)Nc1ccc(-c2ccc(-c3nc4ccccc4[nH]3)cc2)cc1` (stereo unspecified), for which the Inhibition is recorded as 92% with Plasmodium falciparum [1], 87% in the test on Plasmodium falciparum [2] and 13% in the test on HepG2.

For `N=C(N)NCCCCN(Cc1ccccc1)c1ccccc1`, the Inhibition in the test with Plasmodium falciparum [1] was 100%; with Plasmodium falciparum [2], 98%; in the test on HepG2, 0%.

Consider `O=C(Nc1ccc(C(F)(F)F)cc1)c1cccc(S(=O)(=O)NC2CCN(CC3CCCCC3)CC2)c1.O=C(O)C(F)(F)F`, for which the Inhibition in the test on Plasmodium falciparum [1] came out at 99%; with Plasmodium falciparum [2], 12%; in the test on HepG2, 18%.

On to `COc1cc(Cc2cnc(N)nc2N)cc(OCCCCCC(=O)O)c1OC.Cl`, for which the Inhibition with Plasmodium falciparum [1] came to 95%; with Plasmodium falciparum [2], 2%; with HepG2, 0%.

As for `CCN(CCCN1CCCCC1)c1cc(C)nc(Nc2cc(Cl)cc(Cl)c2)n1.O=C(O)C(F)(F)F`, the Inhibition worked out at 100% with Plasmodium falciparum [1], 99% in the test on Plasmodium falciparum [2] and 34% with HepG2.

Turning to `CC(=O)C1=NN(c2ccc(Cl)cc2)C(c2cccs2)N1c1ccccc1` (stereo unspecified), the Inhibition in the test with Plasmodium falciparum [1] turned out to be 88%; in the test on Plasmodium falciparum [2], 70%; in the test with HepG2, 0%.

Consider `Fc1ccc(CNc2ncc(-c3ccsc3)c(-c3nccs3)n2)cc1`, for which the Inhibition with Plasmodium falciparum [1] is 94%; in the test on Plasmodium falciparum [2], 77%; in the test with HepG2, 7%.

As for `Cc1ccc(-c2nnc(Nc3ccc(OCC(N)=O)cc3)c3ccccc23)cc1S(=O)(=O)NCC1CCCO1` (stereo unspecified), the figures for the Inhibition with Plasmodium falciparum [1], with Plasmodium falciparum [2] and with HepG2 were 92%, 70% and 0%, respectively.

Consider `COCCNCc1cccc(-c2ccc3nccc(Nc4cc(O)ccc4C)c3c2)c1`, for which the figures for the Inhibition with Plasmodium falciparum [1], in the test on Plasmodium falciparum [2] and in the test with HepG2 were 100%, 92% and 0%, respectively.

Regarding `Cc1cc(N(C)C)nc(Nc2ccc(NC(=O)c3c(F)cccc3F)cc2)n1`, the Inhibition in the test on Plasmodium falciparum [1] came to 94%; in the test on Plasmodium falciparum [2] it was 45%; with HepG2 it was 50%.

Consider `CC(C)CC(NC(=O)c1ccc(F)cc1)C(=O)N[C@H](/C=N/N1CCNC1=O)CC(C)C` (stereo partly specified), for which the Inhibition with Plasmodium falciparum [1] worked out at 89%; with Plasmodium falciparum [2], 84%; with HepG2 it was 0%.

In the case of `CCOc1ccc(NC(=O)c2ccc(CN3CCCN(Cc4cccc(O)c4)CC3)cc2)cc1.O=C(O)C(F)(F)F`, the Inhibition in the test with Plasmodium falciparum [1] was found to be 85%; in the test with Plasmodium falciparum [2] it was 9%; in the test on HepG2, 44%.

On to `CN(C)c1ccc(C=Cc2nc(=O)c3ccccc3o2)cc1`, for which the Inhibition with Plasmodium falciparum [1] was found to be 96%; in the test with Plasmodium falciparum [2], 97%; in the test on HepG2, 6%.

On to `COc1ccc2c(c1)[nH]c1c(/C=C/c3ccc([N+](=O)[O-])cc3)nccc12`, for which the Inhibition is reported as 100% with Plasmodium falciparum [1], 63% in the test on Plasmodium falciparum [2] and 4% in the test with HepG2.

Regarding `Cc1cnc(NC(=O)c2cn(-c3ccccc3)nc2-c2cccs2)s1`, the Inhibition in the test with Plasmodium falciparum [1] is reported as 91%; in the test with Plasmodium falciparum [2] it was 1%; in the test with HepG2, 0%.

For the molecule `Cc1ccc(NC(=O)c2cc([N+](=O)[O-])ccc2NCc2cccnc2)cc1Cl`, the Inhibition in the test with Plasmodium falciparum [1] is recorded as 86%; in the test with Plasmodium falciparum [2], 58%; with HepG2, 9%.

Consider `Br.CCCC1N=C(N)N=C(N)N1c1ccc(C)cc1` (stereo unspecified), for which the Inhibition with Plasmodium falciparum [1] turned out to be 94%; in the test with Plasmodium falciparum [2], 2%; in the test on HepG2, 1%.

As for `O=C(Nc1cccc(OC2CCN(Cc3ccccc3)CC2)c1)Nc1cccc([N+](=O)[O-])c1.O=C(O)C(F)(F)F`, the values for the Inhibition in the test with Plasmodium falciparum [1], in the test with Plasmodium falciparum [2] and in the test with HepG2 were 100%, 48% and 10%, respectively.

As to `Cc1cccc(C)c1CNc1ccnc2cc(Br)ccc12.Cl`, the Inhibition came to 95% with Plasmodium falciparum [1], 99% in the test on Plasmodium falciparum [2] and 24% in the test on HepG2.

Turning to `COc1ccc2nccc(N3CCC(SCCNS(=O)(=O)c4ccc5c(c4)NC(=O)CS5)C3)c2n1.Cl` (stereo unspecified), the Inhibition is 99% in the test on Plasmodium falciparum [1], 17% with Plasmodium falciparum [2] and 20% in the test with HepG2.

As for `CN1CCN(CCCCCCNc2c3ccccc3nc3ccccc23)CC1.Cl`, the Inhibition with Plasmodium falciparum [1] came to 100%; in the test on Plasmodium falciparum [2], 0%; with HepG2, 35%.

`Cc1nc2ccccc2c(=O)n1NCc1ccc(Cl)c(Cl)c1`: the Inhibition in the test with Plasmodium falciparum [1] was 96%; in the test on Plasmodium falciparum [2], 92%; in the test on HepG2, 12%.

Consider `CN1CCN(c2cccc(-c3nnc(-c4ccc(OCC(=O)NCc5cccc(C(F)(F)F)c5)c([N+](=O)[O-])c4)o3)c2)CC1`, for which the Inhibition in the test on Plasmodium falciparum [1] was 90%; in the test on Plasmodium falciparum [2] it was 72%; in the test on HepG2 it was 25%.

For `O=C(c1cncc(-c2ccccc2)c1)N(Cc1cncn1Cc1ccccc1F)CC1CC1`, the Inhibition in the test on Plasmodium falciparum [1] is listed as 100%; in the test with Plasmodium falciparum [2], 0%; with HepG2, 0%.
